A short description of experiment [1]: compounds binding Alexa647 anti-His antibody – biochemical, small-molecule microarray, 635 nm fluorescence, artefact control for SMM control protein annotation, primary screen (AID 1128).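 Note: score merges feature fluorescence with signal-to-noise for each printed compound spot.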 Conditions: higher = more signal.
Experiment [2] relates to Human papillomavirus type 1a E7 protein (residues 1-88). Kind of experiment: HPV1a E7 small-molecule binders, primary screen, biochemical, small-molecule microarray, residues 1-88, 635 nm (AID 1129). The following applies: small-molecule microarray binding, fluorescence 635 nm; higher = more signal.
The target of experiment [3] is Focal adhesion kinase 1 (Homo sapiens) (UniProt Q05397). The experiment can be described thus: PTK2 protein binding on printed compound slides – biochemical, small-molecule microarray, 635/667 nm fluorescence, BSA, DTT, primary screen (AID 1130).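 Note: composite of spot emission at 667 nm and signal to noise over triplicate slides.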 The following applies: 635 nm fluorescence, higher = more signal.
Chain of Focal adhesion kinase 1 (Homo sapiens) (Q05397 whole entry, looked up): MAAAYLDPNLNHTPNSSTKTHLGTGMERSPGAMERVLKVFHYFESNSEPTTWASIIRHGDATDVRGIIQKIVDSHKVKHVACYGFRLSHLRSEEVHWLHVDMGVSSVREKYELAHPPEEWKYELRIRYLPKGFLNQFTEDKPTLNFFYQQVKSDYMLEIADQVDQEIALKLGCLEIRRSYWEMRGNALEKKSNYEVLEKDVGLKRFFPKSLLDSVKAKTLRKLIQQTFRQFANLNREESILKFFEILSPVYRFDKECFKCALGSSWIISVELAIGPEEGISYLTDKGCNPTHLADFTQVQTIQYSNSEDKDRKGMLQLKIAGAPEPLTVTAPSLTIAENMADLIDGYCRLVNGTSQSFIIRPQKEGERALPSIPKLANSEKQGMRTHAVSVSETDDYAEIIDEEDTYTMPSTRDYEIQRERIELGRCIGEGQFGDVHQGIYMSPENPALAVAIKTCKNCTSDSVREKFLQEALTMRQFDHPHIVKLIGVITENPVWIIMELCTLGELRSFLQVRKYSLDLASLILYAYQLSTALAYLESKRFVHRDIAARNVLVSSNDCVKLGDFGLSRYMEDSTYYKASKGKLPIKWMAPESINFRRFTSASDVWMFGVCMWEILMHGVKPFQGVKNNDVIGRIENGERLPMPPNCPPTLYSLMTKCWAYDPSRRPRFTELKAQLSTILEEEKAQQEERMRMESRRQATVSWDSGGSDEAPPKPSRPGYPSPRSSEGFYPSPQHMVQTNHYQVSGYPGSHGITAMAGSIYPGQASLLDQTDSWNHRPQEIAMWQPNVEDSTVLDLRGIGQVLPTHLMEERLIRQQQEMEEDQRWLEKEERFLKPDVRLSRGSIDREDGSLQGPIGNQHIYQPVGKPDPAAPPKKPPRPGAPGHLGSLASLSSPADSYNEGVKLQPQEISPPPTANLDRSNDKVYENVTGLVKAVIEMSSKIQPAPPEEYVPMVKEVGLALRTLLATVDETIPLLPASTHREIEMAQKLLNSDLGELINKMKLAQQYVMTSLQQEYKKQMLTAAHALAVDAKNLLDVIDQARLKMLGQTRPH
Experiment [4] deals with Fibrinogen (Alexa647-labelled). The experiment can be described thus: Alexa647-fibrinogen binding to printed small molecules – biochemical, small-molecule microarray, 635/667 nm fluorescence, artefact control for SMM control-protein annotation, profiling panel (AID 1131).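 Note: z-score merges 667 nm fluorescence with per-spot signal-to-noise over triplicate slides.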 Conditions: fibrinogen-A647 binding fluorescence, higher = more signal.
In experiment [5] the target is Follistatin (Homo sapiens) (UniProt P19883). Kind of experiment: FST protein binding to printed compounds – biochemical, small-molecule microarray, 635/667 nm fluorescence, primary screen (AID 1132). The following applies: 635 nm fluorescence, higher = more signal.
Chain of Follistatin (Homo sapiens) (P19883 whole entry, looked up): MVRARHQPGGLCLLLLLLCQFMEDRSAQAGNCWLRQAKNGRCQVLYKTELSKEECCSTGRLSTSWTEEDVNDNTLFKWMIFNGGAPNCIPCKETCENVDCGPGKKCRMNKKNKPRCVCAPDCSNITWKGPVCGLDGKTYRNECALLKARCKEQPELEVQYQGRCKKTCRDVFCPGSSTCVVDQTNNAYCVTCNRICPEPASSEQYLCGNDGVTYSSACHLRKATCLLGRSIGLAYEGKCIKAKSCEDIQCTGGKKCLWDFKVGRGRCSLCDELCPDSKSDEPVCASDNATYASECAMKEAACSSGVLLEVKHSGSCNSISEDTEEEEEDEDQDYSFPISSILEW
Experiment [6] has as its target Fibroblast growth factor 2 (Homo sapiens) (UniProt P09038). Kind of experiment: basic fibroblast growth factor binding to printed compounds – biochemical, small-molecule microarray, 635/667 nm fluorescence, primary screen (AID 1133). Conditions: FGF2, fluorescence 635/667, higher = more signal.
The nature of experiment [7]: JC-1 mitochondrial potential readout, lung cancer cells – cell-based, A549, JC-1 fluorescence, basal, 24 h, 100 nL, profiling panel (AID 1138).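 Note: A549 lung adenocarcinoma cells under basal conditions with no added stimulus; test concentration not given here.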 The following applies: higher = more signal.
The subject of experiment [8] is Lefty1. Kind of experiment: Lefty1 protein binding to printed compounds – biochemical, small-molecule microarray, 635/667 nm fluorescence, primary screen (AID 1139). The following applies: fluorescence 635/667, higher = more signal.
Experiment [9] deals with wheat germ agglutinin (Triticum aestivum), Alexa647-labelled. Kind of experiment: Alexa647-WGA lectin binding to printed small molecules – biochemical, small-molecule microarray, 635/667 nm fluorescence, artefact control for SMM control-protein annotation, profiling panel (AID 1140).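 Note: score merges 667 nm feature emission with signal to noise over triplicate slides.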 Conditions: WGA-A647 binding, 635 nm fluorescence, higher = more signal.
The target of experiment [10] is Luciferin 4-monooxygenase (Photinus pyralis) (UniProt P08659). The experiment can be described thus: inhibition of purified Photinus pyralis luciferase – biochemical, luminescence, purified enzyme, 2006 set, primary screen (AID 1141).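 Note: cell-free assay with purified firefly luciferase at 100 ng per well in PBS; test concentration not given here.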 The following applies: purified firefly luciferase, SteadyGlo luminescence, 30 min; higher = more signal, called active from +8 up or from −8 down.
Chain of Luciferin 4-monooxygenase (Photinus pyralis) (P08659 whole entry, looked up): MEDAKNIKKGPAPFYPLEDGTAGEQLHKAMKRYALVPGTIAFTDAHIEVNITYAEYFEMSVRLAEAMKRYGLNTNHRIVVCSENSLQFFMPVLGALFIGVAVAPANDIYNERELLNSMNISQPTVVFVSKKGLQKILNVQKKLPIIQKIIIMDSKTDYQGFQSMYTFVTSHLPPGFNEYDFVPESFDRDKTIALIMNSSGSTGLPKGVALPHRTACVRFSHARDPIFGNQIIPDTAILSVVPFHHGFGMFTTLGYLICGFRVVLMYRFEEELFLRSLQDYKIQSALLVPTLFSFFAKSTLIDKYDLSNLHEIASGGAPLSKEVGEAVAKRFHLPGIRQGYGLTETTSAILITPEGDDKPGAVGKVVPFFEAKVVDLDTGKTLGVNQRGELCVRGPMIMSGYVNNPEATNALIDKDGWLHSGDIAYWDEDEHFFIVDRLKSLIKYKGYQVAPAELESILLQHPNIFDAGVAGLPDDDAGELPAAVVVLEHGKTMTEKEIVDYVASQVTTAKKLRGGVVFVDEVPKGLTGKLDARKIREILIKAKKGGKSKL

Experiment [11] concerns Wnt5a (protein binding on small-molecule microarray). The experiment can be described thus: small molecules binding Wnt5a protein – biophysical, small-molecule microarray, 635/667 nm fluorescence, primary screen (AID 1142).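 Note: fluorescence read at 667 nm with signal to noise per printed feature.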 The following applies: 635 nm fluorescence, higher = more signal.
A short description of experiment [12]: ATP-based viability of Huh7 replicon cells – cell-based, CellTiter-Glo luminescence, basal, 48 h, cytotoxicity control for HCV replication inhibitor project, primary screen (AID 1143).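 Note: Huh7 hepatoma cells carrying a hepatitis C replication reporter with no stimulus; test concentration not given here.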 Conditions: higher = more signal, called active from +8 up or from −8 down.
The nature of experiment [13]: basal CRE-LacZ reporter activity in PC12 – cell-based, unstimulated, primary screen (AID 1145). The following applies: no forskolin, luminescence, 4.5 h, higher = more signal, called active from +8 up or from −8 down.
The nature of experiment [14]: forskolin-driven CRE-LacZ activity in PC12 – cell-based, CRE-LacZ reporter, forskolin-stimulated, primary screen (AID 1146).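 Note: PC12 cells with 6xCRE LacZ reporter stimulated by forskolin 10 µM; beta-galactosidase reporter signal reflecting CREB driven transcription.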 Conditions: luminescence, 4.5 h, higher = more signal, called active from +8 up or from −8 down.
Experiment [15] concerns the target Streptavidin (Streptomyces avidinii) (UniProt P22629). The experiment can be described thus: compounds binding control protein streptavidin – biophysical, small-molecule microarray, 635/667 nm fluorescence, artefact control for SMM compound annotation, primary screen (AID 1147).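 Note: signal reflects streptavidin binding to arrayed compounds as a control protein.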 Conditions: higher = more signal.
Experiment [16] in a line: probe aInhba binding on compound microarray – biochemical, small-molecule microarray, 635/667 nm fluorescence, primary screen (AID 1148).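 Note: score merges 667nm spot fluorescence with signal-to-noise for antibody binding to printed compounds.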 Conditions: higher = more signal.
Experiment [17] has as its target Torsin-1A (Homo sapiens) (UniProt O14656). Kind of experiment: TOR1A wild-type binding on microarray – cell lysate, small-molecule microarray, lysate, 635/667 nm, primary screen (AID 1149). The following applies: COS7 hTOR1A-WT lysate, 635 nm fluorescence, higher = more signal.
For experiment [18] the target is unchanged. The experiment can be described thus: torsin A mutant lysate binding on microarrays – cell lysate, small-molecule microarray, COS7 lysate, 635/667 nm fluorescence, primary screen (AID 1150).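 Note: score pools 667 nm emission and signal to noise measuring lysate protein binding.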 The following applies: COS7 hTOR1A mutant lysate, 635 nm fluorescence, higher = more signal.
The subject of experiment [19] is Sonic hedgehog protein (Shh). Kind of experiment: Sonic hedgehog microarray binding compounds – biochemical, small-molecule microarray, 635/667 nm fluorescence, primary screen (AID 1151).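 Note: Shh protein binding to compounds spotted on small-molecule microarray slides; score combines spot fluorescence intensity with signal-to-noise across triplicate slides.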 Conditions: 635 nm fluorescence, higher = more signal.

The values below come from PubChem BioAssay.

Activity calls are given as the source filed them.

Chain of Fibroblast growth factor 2 (Homo sapiens) (P09038 whole entry, looked up): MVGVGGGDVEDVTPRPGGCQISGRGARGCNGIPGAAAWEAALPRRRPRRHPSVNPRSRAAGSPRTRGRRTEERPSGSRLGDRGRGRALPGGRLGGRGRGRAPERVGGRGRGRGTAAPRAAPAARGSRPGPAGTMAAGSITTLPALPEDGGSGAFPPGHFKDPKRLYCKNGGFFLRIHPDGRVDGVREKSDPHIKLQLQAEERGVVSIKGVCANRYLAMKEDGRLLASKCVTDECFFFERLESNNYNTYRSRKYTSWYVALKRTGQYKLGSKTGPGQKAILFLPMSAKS
Chain of Torsin-1A (Homo sapiens) (O14656 whole entry, looked up): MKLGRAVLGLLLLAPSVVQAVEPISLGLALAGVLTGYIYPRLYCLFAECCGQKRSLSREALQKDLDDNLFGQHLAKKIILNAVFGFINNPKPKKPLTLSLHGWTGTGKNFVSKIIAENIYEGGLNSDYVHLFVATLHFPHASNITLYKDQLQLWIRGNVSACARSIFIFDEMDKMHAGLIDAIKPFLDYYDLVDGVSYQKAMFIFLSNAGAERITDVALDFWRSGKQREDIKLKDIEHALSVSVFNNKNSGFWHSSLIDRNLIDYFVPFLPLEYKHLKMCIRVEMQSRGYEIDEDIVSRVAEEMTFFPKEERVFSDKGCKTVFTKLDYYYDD
Chain of Streptavidin (Streptomyces avidinii) (P22629 whole entry, looked up): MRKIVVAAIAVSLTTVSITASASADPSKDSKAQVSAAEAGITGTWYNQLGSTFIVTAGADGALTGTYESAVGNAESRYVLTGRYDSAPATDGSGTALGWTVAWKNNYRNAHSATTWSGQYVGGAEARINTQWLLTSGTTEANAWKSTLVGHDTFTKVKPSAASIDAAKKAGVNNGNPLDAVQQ

As for `C=CCNC(=O)[C@H]1[C@@H]2C(=O)O[C@@H](c3ccccc3)[C@@H](c3ccccc3)N2[C@@H](c2ccc(O)cc2)[C@]12C(=O)Nc1ccc(C#CCNC(N)=O)cc12`, the composite z-score in experiment [1] was -1.09; in [2], -0.572; in experiment [3], 0.199; in [4] it was -1.04; in experiment [5] it was 0.094; in experiment [6], -0.415. Moreover, the composite z-score in [8] is -0.886; in [9] it was -0.52; in experiment [11], -0.261; in [15] it was -0.96; in [16], 0.468; in experiment [17], -0.109. In addition, the composite z-score in experiment [18] stood at 0.0926; in experiment [19], 0.103. For the same compound, the z-score in [7] is -0.171; in [10], -1.25 (inactive); in experiment [12] it was -0.23 (inactive); in experiment [13], -0.594 (inactive); in experiment [14] it was -0.759 (inactive).
`C[N+](C)(C)CCCC[C@@H]1NC(=O)[C@H]2C[C@@H](C(=O)NCc3ccc(F)cc3)[C@@H](c3cccc(OCCO)c3)N2C1=O`: the composite z-score in [1] stood at 1.02; in experiment [2] it was 0.431; in experiment [3] it was 1.05; in experiment [4], 0.14; in experiment [5], 1.46; in [6] it was 1.85. The composite z-score in experiment [8] is 1.07; in experiment [9] it was 0.0979; in experiment [11] it was 0.141; in experiment [15], -0.326; in experiment [16], -0.0963; in experiment [17] it was 0.55. Besides, the composite z-score in [18] was determined as 1.07; in experiment [19] it was 1.4. For the same compound, the z-score in [7] is 1.3; in [10], -0.908 (inactive); in [12] it was -0.533 (inactive); in experiment [13] it was 1.23 (inactive); in [14], -0.396 (inactive).
As to `C[C@H]1COC(=O)[C@H](Cc2ccccc2)NC(=O)[C@@H](C)COC(=O)[C@H](Cc2ccccc2)NC1=O`, the composite z-score in [1] was found to be 1.46; in experiment [2], 1.12; in experiment [3], 0.327; in experiment [4], 0.194; in experiment [5], 0.593; in [6] it was 0.635. Besides, the composite z-score in [8] was 1.03; in experiment [9] it was 0.523; in experiment [11], 0.226; in experiment [15] it was 1.65; in [16] it was -0.0523; in experiment [17], 1.18. The results for the composite z-score in experiment [18] and in experiment [19] were 0.654 and 1.13, respectively. Also, the z-score in experiment [7] was 1.04; in [10], -0.443 (inactive); in experiment [12], -2.12 (inactive); in experiment [13] it was 2.52 (inactive); in [14], -0.837 (inactive).
As for `O=C(NCc1ccccc1)[C@@]1(CCS(=O)(=O)c2ccccc2)COC(c2ccc(OCCCO)cc2)=N1`, the composite z-score was 3.16 in experiment [1]; 1.26 in experiment [2]; 0.79 in experiment [3]; 0.869 in experiment [4]; 0.354 in experiment [5]; -0.376 in experiment [6]. For the same compound, the composite z-score in experiment [8] is -0.278; in experiment [9], 1.49; in experiment [11], 0.23; in [15] it was 2; in [16] it was 0.281; in experiment [17] it was 0.911. Moreover, the composite z-score worked out at 0.576 in experiment [18] and 0.331 in experiment [19]. Also, the z-score is 0.959 in experiment [7]; -1.42 (inactive) in [10]; -3.07 (inactive) in experiment [12]; -0.137 (inactive) in experiment [13]; -2.67 (inactive) in experiment [14].
Consider `O=C1OCC=C[C@H]2OC34C=CCN(Cc5ccccc5)C(=O)[C@H]3N(CCCCCO)C(=O)[C@@H]4[C@@H]12` (stereo partly specified), for which the composite z-score was -0.171 in [1]; -0.614 in experiment [2]; 0.0672 in experiment [3]; -0.736 in experiment [4]; -1.14 in [5]; -1.24 in experiment [6]. Moreover, the composite z-score is -1.09 in experiment [8]; -1.29 in experiment [9]; -0.341 in experiment [11]; -1.62 in experiment [15]; 0.0282 in [16]; -0.391 in [17]. The composite z-score was -0.605 in experiment [18] and -1.09 in experiment [19]. For the same compound, the z-score is 0.0704 in [7]; -0.423 (inactive) in [10]; -2.93 (inactive) in experiment [12]; -0.354 (inactive) in [13]; -0.679 (inactive) in experiment [14].
For the compound `C[C@@H]1NC(=O)CC=C[C@@H](C)[C@@H]2C=C[C@H](O)[C@@H](COC(=O)[C@H](C)NC(=O)CC=C[C@@H](C)[C@@H]3C=C[C@H](O)[C@@H](COC1=O)O3)O2`, the composite z-score in experiment [1] was -0.689; in experiment [2] it was -0.453; in [3], 0.365; in experiment [4] it was -0.917; in experiment [5], 1.29; in experiment [6] it was 0.859. Besides, the composite z-score was 1.41 in [8]; -0.833 in [9]; 0.0414 in experiment [11]; -0.664 in [15]; -0.0581 in experiment [16]; 0.436 in experiment [17]. Besides, the results for the composite z-score in [18] and in [19] were 0.104 and 1.04, respectively. Also, the z-score in experiment [7] is -0.0173; in experiment [10] it was -0.595 (inactive); in experiment [12], -3.48 (inactive); in [13], -0.925 (inactive); in experiment [14], -0.89 (inactive).
In the case of `C[C@@H]1CC[C@H]2C(=O)N3[C@@H](CC[C@@H](C)[C@@H]3c3cccc(N4CCOCC4)c3)C(=O)N2[C@H]1c1cccc(Br)c1`, the composite z-score in experiment [1] was 1.52; in experiment [2], 1.04; in experiment [3], -0.0269; in experiment [4], 0.783; in experiment [5] it was 1.12; in experiment [6], 0.555. In addition, the composite z-score in [8] stood at 1.15; in [9] it was 1.04; in [11] it was 0.205; in experiment [15], 0.63; in experiment [16] it was 0.0561; in experiment [17] it was 0.472. Further, the composite z-score came to 0.418 in experiment [18] and 0.994 in experiment [19]. Moreover, the z-score was 2.96 in [7]; -1.13 (inactive) in [10]; -0.167 (inactive) in [12]; 4.71 (inactive) in [13]; -0.902 (inactive) in experiment [14].
As for `CN(C)C(=O)[C@@]1(Cc2ccccc2N=[N+]=[N-])N=C(c2ccc(OCCCO)cc2)O[C@H]1c1ccccc1CN=[N+]=[N-]`, the composite z-score turned out to be 2.23 in [1]; 1.23 in experiment [2]; 1.02 in experiment [3]; 0.831 in experiment [4]; 1.21 in [5]; 0.512 in [6]. Besides, the composite z-score in [8] was 0.633; in experiment [9], 1.45; in experiment [11] it was 0.549; in experiment [15], 1.41; in experiment [16], 0.372; in experiment [17], 0.477. Further, the composite z-score worked out at 1.24 in [18] and 0.397 in experiment [19]. The z-score is 2.31 in [7]; -1.92 (inactive) in [10]; -3.09 (inactive) in experiment [12]; 1.65 (inactive) in experiment [13]; -1.39 (inactive) in experiment [14].
For `CO[C@H]1COC(=O)CC=C[C@H](C)[C@@H](OC)COC(=O)[C@H](Cc2ccccc2)NC(=O)CC=C[C@@H]1C`, the composite z-score is -1.1 in experiment [1]; -2.59 in experiment [2]; 0.264 in [3]; -1.23 in experiment [4]; 1.42 in experiment [5]; 1.34 in experiment [6]. Also, the composite z-score in experiment [8] was 1.59; in experiment [9], -0.324; in experiment [11], -0.359; in experiment [15], -0.234; in [16], -0.408; in experiment [17], 0.45. For the same compound, the composite z-score in experiment [18] came to 0.593; in experiment [19], 2.05. In addition, the z-score was 1.39 in experiment [7]; -1.06 (inactive) in experiment [10]; -0.89 (inactive) in experiment [12]; 0.248 (inactive) in [13]; -0.802 (inactive) in experiment [14].
